Screening data from PubChem BioAssay.
Mtb hypoxia rep – PubChem AID 1159583. M. tuberculosis hypoxia-regulated fluorescent reporter, fluorescence. fluorescence inhibition, % (concentration not given with the values). 300,000 compounds, 0.1% hits; in the data active means fluorescence inhibition mostly above about 23%, no sharp cut-off; inactive means mostly below about 17%
CCHF vOTU inh – CCHFV vOTU protease inhibitors, primary screen, biochemical, Pep-AMC substrate, fluorescence; inhibition, % at 11.5 µM; 370,000 compounds, 0.55% hits; AID 651958, 2012; in the data active means inhibition above about 30%; further: 0% = vehicle wells with enzyme and 100% = no enzyme wells
PfHsp40 yeast – rescue of yeast from PfHsp40 toxicity, primary screen, S. cerevisiae, ATP luminescence; 340,000 compounds, 0.68% hits; AID 504582, 2011; growth rescue, % at 12.5 µM; S. cerevisiae expressing PfHsp40, growth rescue; in the data active means growth rescue above about 28%, passing the limit was not always enough;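 further: yeast W303a lacking pdr1 and pdr3 grown in galactose medium; growth measured after three days at 30 °C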
RecA splice inh – Mtb RecA intein splicing inhibitors, primary screen, biochemical, fluorescence, HTS; inhibition, % (test concentration not listed); 290,000 compounds, 0.75% hits; cell-free RecA intein splicing; in the data active means inhibition above about 30%;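 further: 0% = vehicle wells and 100% = reference inhibitor control wells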
Target sequence (P9WHJ3 whole entry, looked up, canonical isoform): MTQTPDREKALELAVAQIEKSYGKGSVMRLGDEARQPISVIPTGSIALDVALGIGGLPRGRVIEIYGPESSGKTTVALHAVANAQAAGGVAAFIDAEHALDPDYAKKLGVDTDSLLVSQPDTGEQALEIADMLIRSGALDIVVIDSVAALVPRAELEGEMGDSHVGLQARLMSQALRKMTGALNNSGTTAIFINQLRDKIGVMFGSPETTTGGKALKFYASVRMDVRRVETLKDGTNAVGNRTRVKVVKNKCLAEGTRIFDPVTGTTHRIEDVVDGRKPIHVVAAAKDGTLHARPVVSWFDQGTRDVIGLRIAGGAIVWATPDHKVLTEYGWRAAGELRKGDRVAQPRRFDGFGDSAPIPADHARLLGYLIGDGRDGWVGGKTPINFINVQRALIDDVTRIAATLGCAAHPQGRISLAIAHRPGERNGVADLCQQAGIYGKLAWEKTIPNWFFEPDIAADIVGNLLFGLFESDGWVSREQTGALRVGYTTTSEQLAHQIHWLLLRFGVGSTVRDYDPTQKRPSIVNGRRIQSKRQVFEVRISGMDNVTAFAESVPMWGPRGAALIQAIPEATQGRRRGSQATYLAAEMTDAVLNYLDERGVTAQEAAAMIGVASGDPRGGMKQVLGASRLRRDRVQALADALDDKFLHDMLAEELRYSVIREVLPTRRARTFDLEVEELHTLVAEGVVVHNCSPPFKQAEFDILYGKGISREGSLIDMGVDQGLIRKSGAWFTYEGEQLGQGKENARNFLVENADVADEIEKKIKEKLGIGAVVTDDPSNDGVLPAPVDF
Mtb bLac sens – beta-lactam sensitization of Mtb H37Rv, H37Rv. inhibition, % at 25 µM. AID 434955, 2010. M. tuberculosis H37Rv growth with meropenem, percent inhibition. 330,000 compounds, 0.27% hits; call rule not given here;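 further: growth measured after seven days incubation then overnight dye step; 0% = bacteria only wells and 100% = bacteria with antibiotic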
Numbers without * were called inactive; ? = inconclusive; . = not tested or not shown. Only some compounds are listed: those with a hit (about 1.7% of all), similar ones and a draw of the others.

SMILES	Mtb hypoxia rep	CCHF vOTU inh	PfHsp40 yeast	RecA splice inh	Mtb bLac sens
O=C(Nc1cccc(Cl)c1)NC1CCCCC1	5	-3	0	4	99
Cc1cccc(N2C(=O)CC(N3CCOCC3)C2=O)c1 (stereo unspecified)	.	1	0	-3	0
COc1ccc(-c2cc(-c3ccc(OC)cc3)[nH]n2)cc1	.	-1	53*	11	99
O=C(NNC(=O)c1cc2ccccc2cc1O)NC1CCCCC1	-1	6	60*	-11	0
COc1ccccc1NC1=C(Cl)C(=O)OC1OC(=O)c1ccco1 (stereo unspecified)	13	2	0	41*	-7
O=C(Oc1c(Cl)cc(Cl)c2cccnc12)c1cccs1	1	8	341*	12	98
CCN(CC)c1ccc(C=NN2CCOCC2)cc1	2	.	.	.	.
CC1CN(C(C)CO)C(=O)c2cc(NC(=O)CCC(F)(F)F)ccc2OC1CN(C)S(=O)(=O)c1ccc(Cl)cc1 (stereo unspecified)	-9	.	.	.	.
CCOC(=O)NC(=O)C(C#N)=CNc1sccc1C(=O)OC	5	.	.	.	.
CC[N+](C)(C)CC/C=C1/c2ccccc2Sc2ccc(Cl)cc21	8	-1	.	14	-12
N#Cc1ccc(-c2c(-c3ccccc3)ncc3cc(F)ccc23)cc1	3	-2	124*	.	41
Cc1cccc(C(=O)CC(=O)c2cc(Cl)ccc2O)c1	11	.	82*	8	3
CCCCCCSc1ccc([C@H]2N[C@@](CC(C)C)(C(=O)OC)[C@H]3C(=O)N(C)C(=O)[C@@H]23)cc1	9	18	47*	7	-13
C#CC(=O)N(c1ccc(OC)cc1OC)C(C(=O)NC1CCCC1)c1cccs1 (stereo unspecified)	3	-5	?	.	2
O=C(O)C1C2C=CC(C2)C1C(=O)Nc1ccc2c(c1)OCCO2 (stereo unspecified)	-4	.	-1	1	0
O=c1cnn([C@@H]2O[C@H](CO)[C@@H](O)[C@H]2O)c(=O)[nH]1	.	.	61*	-1	-5
O=C(Oc1ccc(OC(=O)c2ccncc2)cc1)c1ccncc1	37*	14	0	2	12
COc1cccc(NC2=C(Cl)C(=O)OC2OC(=O)c2ccco2)c1 (stereo unspecified)	11	-12	0	35*	74
O=C(O)CN1C(=O)/C(=C\c2ccccc2OCc2ccccc2)SC1=S	.	26	.	.	.
CC1CN(C(C)CO)C(=O)c2cccc(NS(=O)(=O)c3ccc(F)cc3)c2OC1CN(C)Cc1ccc(-c2ccccc2)cc1 (stereo unspecified)	13	.	.	.	.
O=C(N/N=C/C(Cl)=C/c1ccc([N+](=O)[O-])cc1)C(=O)Nc1ccccc1C(=O)O	.	17	2	0	5
COc1ccc(CNc2nc(-c3ccccc3)nc3ccccc23)cc1OC	9	32*	2	5	2
CCn1c(=O)c(C(=O)NNC(=O)c2ccccc2)c(O)c2ccccc21	6	-2	168*	8	1
CC(C)CCn1c(N)c(C(=O)NCc2cccs2)c2nc3ccccc3nc21	1	.	0	88*	3
O=C1[C@@H]2[C@H](C(=O)N1O)[C@H]1C=C[C@@H]2C1	9	7	34*	-6	-10
SMILES	Mtb hypoxia rep	CCHF vOTU inh	PfHsp40 yeast	RecA splice inh	Mtb bLac sens
CC1(C)c2[nH]c3ccccc3c2CC2C(=O)N(Cc3ccccc3Cl)C(=O)N21 (stereo unspecified)	1	.	.	.	.
CC1=NNC(=O)C1C(c1cccc(O)c1)C(C#N)C#N (stereo unspecified)	7	0	0	60*	2
O=S(=O)(/C=C/c1ccccc1)NC1CCCCCCC1	11	11	70*	4	0
Oc1ccc(Cl)cc1-c1cc(-c2cccc(Br)c2)n[nH]1	2	6	0	4	81
Cc1ccc(-c2csc(NC(CO)c3nc4ccccc4n3CCOCCO)n2)cc1 (stereo unspecified)	-4	-7	34*	8	-5
COC(=O)c1ccc2c(c1)C(C)(C)C(C=Cc1ccc(OC)c(OC)c1OC)=[N+]2C	11	.	.	.	.
N#C/C(=C(/O)COc1ccccc1)c1nnc2n1CCCCC2	8	16	31*	-4	4
CCOC1OC(C(=O)Nc2ccccc2)=CC(c2ccc(Br)cc2)C1CCCO (stereo unspecified)	3	.	.	.	.
O=C(C1=CC(C2CCCCC2)CC(OCCCCO)O1)N1CCOCC1 (stereo unspecified)	0	.	.	.	.
O=C1c2ccccc2C(=O)c2c(O)c(O)cc(O)c21	8	12	179*	.	11
CC(C)(C)c1ccc(C(=O)Cn2cnnc2C#N)cc1	9	-2	3	34*	19
